Experimental data as given in PubChem BioAssay (EPA / NIEHS).
Results filed as inconclusive are left out. Some structures have more than one record in an assay (separate samples or runs), and their calls can disagree. Calls of active or inactive are those of the source. Rule for the calls: active = hit-call score of the fitted dose curve at least 0.9, where 1 is the maximum; inconclusive = response in the unintended direction; inactive = score below 0.9.

test: ATG_XTT_Cytotoxicity: Cytotoxicity Assessment in the Attagene TRANS-FACTORIAL HepG2 Assay (AID 2283584);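 for AC50: cells exposed to compound for 24 h before reading; active means loss of viability signal versus DMSO baseline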
How it was run: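 Viability endpoint from XTT after 24 h chemical exposure of reporter-transfected human HepG2 liver cells; signal loss fitted relative to DMSO negative control.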

Row | SMILES | outcome | AC50
1 | O=C(CCl)CCl | inactive | –
2 | N#CCCO | inactive | –
3 | CCOP(=O)(CN(CCO)CCO)OCC | inactive | –
4 | O=Cc1cccc(Oc2ccccc2)c1 | inactive | –
5 | COc1cc2c(cc1OC)[C@@]13CCN4CC5=CCO[C@H]6CC(=O)N2[C@H]1[C@H]6[C@H]5C[C@H]43 | inactive | –
6 | O=S(=O)(c1ccc(Cl)cc1)c1ccc(Cl)cc1 | inactive | –
7 | COP(=O)(OC)OC | inactive | –
8 | CCC(C)c1cccc(C(C)CC)c1O (centres undefined) | inactive | –
9 | CCOC(=O)/C=C(C)/C=C/C[C@@H](C)CCCC(C)C | inactive | –
10 | CCOP(=S)(OCC)Oc1ccc(S(C)=O)cc1 (centres undefined) | inactive | –
11 | CC(C)C1CCC(Cc2ccc(Cl)cc2)C1(O)Cn1cncn1 (centres undefined) | inactive | 33.2 µM (active)
12 | CC(=O)OC(c1ccccc1)C(Cl)(Cl)Cl (centres undefined) | inactive | –
13 | C=CC(=O)N(C)C | inactive | –
14 | CN(C)P(=O)(N(C)C)N(C)C | inactive | –
15 | CC(C)OC(=O)Nc1ccccc1 | inactive | –
16 | CC(C)CCCCCCOC(=O)c1ccccc1C(=O)OCCCCCCC(C)C | inactive | –
17 | ClC(Cl)=C(Cl)C(Cl)=C(Cl)Cl | inactive | –

Row | SMILES | outcome | AC50
18 | O=P(O)(O)CN(CP(=O)(O)O)CP(=O)(O)O | inactive | –
19 | Clc1ccc(C2(Cn3cncn3)CC(Br)CO2)c(Cl)c1 (centres undefined) | inactive | –
20 | C=C(C)C#N | inactive | –
21 | [O-][Cl+2]([O-])O | inactive | –
22 | CCCCCCCCSC(=O)Oc1cc(Cl)nnc1-c1ccccc1 | inactive | –
23 | CC(C#N)CCC#N (centres undefined) | inactive | –
24 | CC(=O)C(Cl)C(=O)N(C)C (centres undefined) | inactive | –
25 | Fc1ccc(C2(Cn3cncn3)OC2c2ccccc2Cl)cc1 (centres undefined) | inactive | –
26 | CCCCC(CC)CO[N+](=O)[O-] (centres undefined) | inactive | –
27 | CC1(C)Cc2cccc(O)c2O1 | inactive | –
28 | O=C(NCO)NCO | inactive | –
29 | CCc1ccccc1N | inactive | –
30 | C1CCC(NC2CCCCC2)CC1 | inactive | –
31 | C=CCc1ccc(OC)cc1 | inactive | –
32 | C[C@@H](Oc1ccc(Cl)cc1Cl)C(=O)O | inactive | –
33 | COc1ccc(C=O)cc1OC | inactive | –
